Assay outcomes: PubChem, several laboratories
CRFBP-R2 agonist = agonists of human CRF-binding protein/CRF-R2 receptor complex | HEK293 CRF-R2/CRF-BP, calcium dye fluorescence (FLIPR); percent of saturating CRF peptide response | AID 588473 | actives 0.46% (n = 350,000) | activation, % at 13.2 µM;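 active means activation of at least 50%, plus an integration ratio under a set limit after plate pattern correction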
IDE cell inh = inhibits human insulin-degrading enzyme in HEK cells | P14735 | FAbetaB cleavage, fluorescence polarization | inhibition, % at 5.59 µM | actives 0.41% (n = 320,000) | AID 434962;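 active means percent inhibition above the average of all tested compounds plus 3 SD, set per screening campaign, cut at about 16% in these data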;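 further: IDE supplied by intact live HEK cells; FP after avidin binding of uncleaved biotin substrate so inhibition keeps polarization high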
Target sequence (P14735 whole entry, looked up): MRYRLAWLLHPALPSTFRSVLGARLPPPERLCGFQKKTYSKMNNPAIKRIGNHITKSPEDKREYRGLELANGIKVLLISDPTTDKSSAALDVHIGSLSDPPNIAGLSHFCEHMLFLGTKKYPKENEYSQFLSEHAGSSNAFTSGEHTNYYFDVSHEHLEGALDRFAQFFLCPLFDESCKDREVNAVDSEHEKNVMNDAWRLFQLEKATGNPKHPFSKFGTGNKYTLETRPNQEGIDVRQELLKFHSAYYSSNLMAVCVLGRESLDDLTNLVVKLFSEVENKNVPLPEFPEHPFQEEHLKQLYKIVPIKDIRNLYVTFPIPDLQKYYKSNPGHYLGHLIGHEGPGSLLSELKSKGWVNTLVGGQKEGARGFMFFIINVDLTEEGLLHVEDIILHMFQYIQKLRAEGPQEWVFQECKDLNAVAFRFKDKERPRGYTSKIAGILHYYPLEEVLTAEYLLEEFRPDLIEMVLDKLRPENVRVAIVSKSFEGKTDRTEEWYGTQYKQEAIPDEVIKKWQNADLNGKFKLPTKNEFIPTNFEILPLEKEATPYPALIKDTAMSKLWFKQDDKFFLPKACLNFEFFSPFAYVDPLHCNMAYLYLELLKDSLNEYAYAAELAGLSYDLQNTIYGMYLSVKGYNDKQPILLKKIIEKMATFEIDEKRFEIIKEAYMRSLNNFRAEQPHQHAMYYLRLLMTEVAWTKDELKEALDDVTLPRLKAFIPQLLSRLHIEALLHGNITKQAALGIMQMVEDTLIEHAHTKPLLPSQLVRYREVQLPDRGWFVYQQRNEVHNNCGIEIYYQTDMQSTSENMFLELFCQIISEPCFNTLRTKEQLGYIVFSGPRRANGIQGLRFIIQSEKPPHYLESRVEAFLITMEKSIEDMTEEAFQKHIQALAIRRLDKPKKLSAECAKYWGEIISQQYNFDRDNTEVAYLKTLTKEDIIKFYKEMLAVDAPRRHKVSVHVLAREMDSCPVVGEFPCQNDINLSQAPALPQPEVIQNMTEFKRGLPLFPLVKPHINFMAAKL
Myeloid diff 2 = promotes myeloid progenitor differentiation; calls only at 10 µM; ER-HoxA9 myeloid progenitors, lysozyme-GFP differentiation, flow cytometry; actives 1% (n = 360,000);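 active means normalized GFP-positive differentiation at or above the plate's own cutoff, the solvent-only control mean plus 3 SD; inconclusive means no clear call, values can overlap the other calls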;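 further: cells exposed to compound for four days before flow analysis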
TPT1 inh = inhibitors of Candida albicans tRNA 2'-phosphotransferase TPT1; recombinant caTPT1, FP RNA substrate dephosphorylation; inhibition, % at 5 µM; actives 0.81% (n = 300,000); AID 1962;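 active means inhibition above the mean of all tested compounds plus 3 SD, set per screening campaign, cut at about 24% in these data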
CRFBP-R2 block = CRF-BP/CRF-R2 complex antagonism | actives 0.59% (n = 350,000) | HEK293 CRF-R2/CRF-BP, CRF-induced calcium fluorescence | inhibition, % at 11.8 µM;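 active means inhibition of the ligand-induced calcium signal above about 50% at the single tested concentration, limit read from the data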
IDE act = activators of human insulin-degrading enzyme in cells | P14735 | actives 0.073% (n = 340,000) | activation, % at 5.96 µM | HEK cells, FAbeta-B cleavage, fluorescence polarization; 0% vehicle, 100% cell-free pure enzyme wells | AID 493087;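 active means activation above the mean of all tested compounds plus 3 SD, set per screening campaign, cut at about 17% in these data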
caTPT1 confirm = confirmation of Candida albicans TPT1 inhibitors. shares compounds with TPT1 inh. recombinant caTPT1, fluorescence polarization, RNase T1 coupled. inhibition, % at 5 µM. actives 74% (n = 2,400). AID 2149;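 active means inhibition above the primary screen limit, the mean inhibition of all tested compounds plus 3 SD, cut at about 25% in these data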
RNase T1 inh = counter-screen for TPT1 inhibitors: inhibitors of Aspergillus oryzae RNase T1; shares compounds with TPT1 inh; RNase T1 cleavage, fluorescence polarization, 1536-well; inhibition, % at 5 µM; actives 83% (n = 2,400); AID 2153;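 active means inhibition above the solvent-only control well mean plus 3 SD, limit set per screening run, cut at about 23% in these data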;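 further: inhibitors block cleavage so intact labeled substrate keeps polarization high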
Each line names hits and unclear results; the compound was inactive in the other large screens (follow-up assays come after a bar, where shown). Hits are enriched below; roughly 2.6% of the tested compounds scored in any of these assays.

CCc1ccc(N2C(=O)NC(=O)C(CCc3ccncc3)(CCc3ccncc3)C2=O)cc1	none
Cc1ccc(N2C(=O)NC(=O)/C(=C\C=C\c3ccco3)C2=O)cc1	TPT1 inh 42.8 | caTPT1 confirm 34.5 | RNase T1 inh 53.6
C[C@@H]1CC2C3CC=C4C[C@@H](O)CC[C@]4(C)C3CC[C@]2(C)[C@H]1O (stereo partly specified)	none (no result: TPT1 inh)
C=CCn1c(=O)c(C=Nc2cccnc2Cl)c(O)n(CCCC)c1=O	TPT1 inh 43.5 | caTPT1 confirm inactive | RNase T1 inh 23.3
CCOc1ccc(N2C(=O)/C(=C/c3ccc(C)o3)C(=O)NC2=S)cc1	TPT1 inh 32.1 | caTPT1 confirm 47.0 | RNase T1 inh 57.4
CC(C)(C)n1nnnc1C(c1ccccc1)N1CCC2(CC1)C(=O)NCN2c1ccccc1 (stereo unspecified)	none (no result: CRFBP-R2 agonist, IDE cell inh, TPT1 inh, CRFBP-R2 block, IDE act)
Cc1cc(/C=C2\C(=O)NC(=O)N(c3ccc(Cl)cc3)C2=O)c(C)n1-c1sc2c(c1C#N)CCCC2	TPT1 inh 45.8 | caTPT1 confirm inactive | RNase T1 inh 27.5
C=CCn1c(O)c(C=Nc2c(C)n(C)n(-c3ccccc3)c2=O)c(=O)[nH]c1=O	TPT1 inh 38.3 | caTPT1 confirm inactive | RNase T1 inh 23.8
Cn1cccc1/C=C1\C(=O)NC(=O)N(Cc2ccco2)C1=O	none (no result: IDE cell inh, TPT1 inh)
O=c1[nH]c(=O)n(Cc2ccco2)c(O)c1/C=N/N1CCCCCC1	none
CCOC(=O)c1c(/N=C/c2c(O)n(-c3ccc(F)cc3)c(=S)[nH]c2=O)sc2c1CCCC2	none
O=c1[nH]c2ccccc2n1C1CCN(C(c2cc3ccccc3o2)c2nnnn2-c2ccc3c(c2)OCCO3)CC1 (stereo unspecified)	none (no result: CRFBP-R2 agonist, IDE cell inh, TPT1 inh, CRFBP-R2 block, IDE act)
Cc1cccc(N2C(=O)/C(=C/c3ccc(CN(CCC#N)S(C)(=O)=O)o3)C(=O)NC2=S)c1	TPT1 inh 33.7 | caTPT1 confirm inactive | RNase T1 inh 28.9
CCC1CO/C(=C(\C(Cl)=C(Cl)Cl)[N+](=O)[O-])N1Cc1ccc(Cl)nc1 (stereo unspecified)	none
Cc1cccc(N2C(=O)NC(=O)/C(=C/c3ccc([N+](=O)[O-])o3)C2=O)c1	TPT1 inh 27.8 (no result: Myeloid diff 2, IDE act) | caTPT1 confirm inactive | RNase T1 inh inactive
O=C(N/N=C/c1c(O)n(CCC2=CCCCC2)c(=O)[nH]c1=O)c1ccccc1	none
CCOC(=O)c1c(/N=C/c2c(O)n(-c3ccccc3F)c(=S)[nH]c2=O)sc2c1CCCC2	TPT1 inh 38.5 | caTPT1 confirm 86.5 | RNase T1 inh 95.7
CCOc1ccc(N2C(=O)NC(=O)/C(=C\c3ccc(N4CCCCC4)o3)C2=O)cc1	CRFBP-R2 agonist 56.9, TPT1 inh 138.1 | caTPT1 confirm 148.6 | RNase T1 inh 145.9
Cc1c(C(c2ccc(F)cc2)c2c(O)c3ccccc3oc2=O)c(=O)n(-c2ccccc2)n1C (stereo unspecified)	none
Cc1ccc(/C=C2\C(=O)NC(=S)N(c3cccc(F)c3)C2=O)o1	TPT1 inh 40.8 | caTPT1 confirm 45.8 | RNase T1 inh 57.1
COCCCNC(=O)c1c(NC(=O)c2ccco2)n(Cc2ccccc2)c2nc3ccccc3nc12	none
Cc1ccc(OCCn2cccc2/C=C2/C(=O)NC(=O)N(Cc3ccco3)C2=O)cc1	TPT1 inh 25.4 | caTPT1 confirm 40.5 | RNase T1 inh 27.4
CN1C(=O)/C(=C\c2ccc(N3CCCCCC3)cc2)C(=O)NC1=S	none
CC12Nc3ccccc3C(=O)N1Cc1cnnn1-c1ccccc12 (stereo unspecified)	none (no result: CRFBP-R2 agonist, IDE cell inh, TPT1 inh, CRFBP-R2 block, IDE act)
COC(=O)C(O)(c1ccc(N=Cc2ccccc2O)c(C)c1)C(F)(F)F (stereo unspecified)	none
COc1ccc(N2C(=O)CC(=O)NC2=O)cc1	none
CCN(CC)CCOC(=O)c1ccc(N=Cc2c(O)[nH]c(=O)[nH]c2=O)cc1	TPT1 inh 60.3 | caTPT1 confirm 70.0 | RNase T1 inh 86.6
CC(C)(C)c1ccc(O)c(N=Cc2c(O)ccc3ccccc23)c1	CRFBP-R2 agonist 60.3, Myeloid diff 2 active, TPT1 inh 134.9 | caTPT1 confirm 137.8 | RNase T1 inh 131.2
Cc1ccc(N2C(=O)/C(=C/c3ccc(CN(CCC#N)S(C)(=O)=O)o3)C(=O)NC2=S)cc1C	TPT1 inh 46.0 (no result: CRFBP-R2 agonist, Myeloid diff 2, CRFBP-R2 block, IDE act) | caTPT1 confirm 47.6 | RNase T1 inh 57.3
C[C@@]12CC[C@@H](c3cc4c(cc3C1)OCO4)N2c1ccccc1	none (no result: CRFBP-R2 agonist, IDE cell inh, TPT1 inh, CRFBP-R2 block, IDE act)
CCCCN1C(=O)/C(=C/c2ccc(N3CCCCCC3)cc2)C(=O)NC1=S	TPT1 inh 36.5 (no result: CRFBP-R2 agonist, Myeloid diff 2, CRFBP-R2 block, IDE act) | caTPT1 confirm 32.7 | RNase T1 inh 43.1
COc1ccc(CN2C(=O)CC(=O)NC2=O)cc1	TPT1 inh 24.4 | caTPT1 confirm inactive | RNase T1 inh 24.5
CCC(C)N1C(=O)/C(=C\c2ccc(N3CCCCCC3)cc2)C(=O)NC1=S (stereo unspecified)	TPT1 inh 24.9 | caTPT1 confirm 37.1 | RNase T1 inh 57.8
CCN(CC)c1ccc(N=Cc2c(O)n(Cc3ccco3)c(=O)[nH]c2=O)cc1	CRFBP-R2 agonist 59.9, TPT1 inh 45.3 | caTPT1 confirm 64.0 | RNase T1 inh 68.8
O=C1NC(=O)C(=Cc2ccc(-c3ccc(F)cc3O)o2)C(=O)N1	TPT1 inh 25.1 | caTPT1 confirm 42.5 | RNase T1 inh 62.9
O=C(NCCN1CCC2(CC1)C(=O)NCN2c1cccc(F)c1)c1ccc2ccccc2c1	none (no result: CRFBP-R2 agonist, IDE cell inh, TPT1 inh, CRFBP-R2 block, IDE act)
C#C[C@]1(O)CC[C@H]2[C@@H]3CCC4=Cc5nc6nc7ccccc7n6cc5C[C@]4(C)[C@H]3CC[C@@]21C	Myeloid diff 2 active, TPT1 inh 32.2 | caTPT1 confirm 33.4 | RNase T1 inh 43.9
COc1ccc(-n2nnnc2C(c2cccs2)N2CCC3(CC2)C(=O)NCN3c2ccccc2)cc1 (stereo unspecified)	none (no result: CRFBP-R2 agonist, IDE cell inh, TPT1 inh, CRFBP-R2 block, IDE act)
Cc1ccc(N2C(=O)NC(=O)/C(=C\c3ccoc3)C2=O)cc1	CRFBP-R2 agonist 53.6, IDE cell inh 19.8, TPT1 inh 133.4 | caTPT1 confirm 26.8 | RNase T1 inh 36.9
N#Cc1c(/N=C/c2c(O)n(Cc3ccco3)c(=O)[nH]c2=O)sc2c1CCCC2	TPT1 inh 44.3 | caTPT1 confirm inactive | RNase T1 inh inactive
CCN(C=C1CC2C3CC=C4CC(O)CCC4(C)C3CCC2(C)C1=O)CC (stereo unspecified)	none (no result: IDE cell inh, TPT1 inh)
Cc1ccc(N2C(=O)NC(=O)/C(=C\C=C\c3ccco3)C2=O)cc1C	Myeloid diff 2 active, TPT1 inh 37.7 | caTPT1 confirm 51.3 | RNase T1 inh 69.6
COc1ccc(C(=O)NC(=S)N2C[C@H]3C[C@H](C2)c2cccc(=O)n2C3)cc1	none
CC1CN1c1cc2c(c3c1ccn3C)C1CCC2C1 (stereo unspecified)	none (no result: CRFBP-R2 agonist, IDE cell inh, TPT1 inh, CRFBP-R2 block, IDE act)
C#CC1(O)CCC2C3CCC4=C/C(=N/OCC(=O)NCC(=O)NC(C(=O)O)C(C)C)CC[C@]4(C)C3CC[C@@]21C (stereo partly specified)	none (no result: IDE cell inh, TPT1 inh)
